Measurements published in the supplement of paper PMC9023506.
Structures can show the parent of a compound that is named as a salt.

tested on: Danio rerio larvae (5 dpf); assay: excitability to 1-s acoustic pulses, difference vs DMSO (percentage points (treated minus DMSO)); higher = more of the behaviour than the DMSO vehicle control; conditions: 10 µM; exposure time: 3 h pre-incubation + 3 h imaging
Protocol: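 5-dpf wild-type zebrafish larvae were imaged in 96-well plates. They were treated with 190 Tocris FDA-approved drugs at 10 µM (1 µl/ml DMSO) for 3 h before and 3 h during imaging at 28.5 °C, 48 larvae per drug. Automated image analysis gave % time moving and optomotor responses. Values are drug group mean minus DMSO vehicle mean (n=844), in percentage points, for 10 behaviours.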

Row | Structure (SMILES) | excitability to 1-s acoustic pulses
1 | Clc1ccc2nsnc2c1NC1=NCCN1 [Tizanidine hydrochloride] | 3.69
2 | CCC(=O)O[C@]1(C(=O)SCF)[C@H](C)C[C@H]2[C@@H]3C[C@H](F)C4=CC(=O)C=C[C@]4(C)[C@@]3(F)[C@@H](O)C[C@@]21C [Fluticasone propionate] | 1.18
3 | CCCCC(=O)N(Cc1ccc(-c2ccccc2-c2nnn[nH]2)cc1)[C@H](C(=O)O)C(C)C [Valsartan] | -1.54
4 | Nc1cccc2c1CN(C1CCC(=O)NC1=O)C2=O (stereo not given) [Lenalidomide] | -2.77
5 | Cc1ccc(-c2cc(C(F)(F)F)nn2-c2ccc(S(N)(=O)=O)cc2)cc1 [Celecoxib] | 6.46
6 | N#Cc1ccc2[nH]cc(CCCCN3CCN(c4ccc5oc(C(N)=O)cc5c4)CC3)c2c1 [Vilazodone hydrochloride] | 16.8
7 | CCCN(CCC)S(=O)(=O)c1ccc(C(=O)O)cc1 [Probenecid] | 4.8
8 | Cc1ccc(O)c([C@H](CCN(C(C)C)C(C)C)c2ccccc2)c1 [Tolterodine L-tartrate] | 7.2
9 | CCCCc1nc(Cl)c(CO)n1Cc1ccc(-c2ccccc2-c2nnn[nH]2)cc1 [Losartan potassium] | 5.58
10 | COCCCOc1cc(C[C@@H](C[C@H](N)[C@@H](O)C[C@H](C(=O)NCC(C)(C)C(N)=O)C(C)C)C(C)C)ccc1OC [Aliskiren hemifumarate] | 12.2
11 | COc1ccccc1OCCNCC(O)COc1cccc2[nH]c3ccccc3c12 (stereo not given) [Carvedilol] | 21
12 | CCCc1nn(C)c2c(=O)[nH]c(-c3cc(S(=O)(=O)N4CCN(C)CC4)ccc3OCC)nc12 [Sildenafil citrate] | 4.02
13 | CNC(=O)c1cc(Oc2ccc(NC(=O)Nc3ccc(Cl)c(C(F)(F)F)c3)cc2)ccn1 [Sorafenib] | 14.4
14 | Nc1ncn([C@H]2C[C@H](O)[C@@H](CO)O2)c(=O)n1 [Decitabine] | 6.23
15 | CCOC(=O)[C@H](CCc1ccccc1)N[C@H]1CCc2ccccc2N(CC(=O)O)C1=O [Benazepril hydrochloride] | 0.498
16 | CCc1c2c(nc3ccc(OC(=O)N4CCC(N5CCCCC5)CC4)cc13)-c1cc3c(c(=O)n1C2)COC(=O)[C@]3(O)CC | 6.46
17 | CCCCC1=NC2(CCCC2)C(=O)N1Cc1ccc(-c2ccccc2-c2nnn[nH]2)cc1 [Irbesartan] | -3.79
18 | COc1cccc2c1C(=O)c1c(O)c3c(c(O)c1C2=O)C[C@@](O)(C(=O)CO)C[C@@H]3O[C@H]1C[C@H](N)[C@H](O)[C@H](C)O1 [Doxorubicin hydrochloride] | 13.8
19 | OC(CNCC(O)C1CCc2cc(F)ccc2O1)C1CCc2cc(F)ccc2O1 (stereo not given) [Nebivolol hydrochloride] | 15.9
20 | OCc1cc(C(O)CNCCCCCCOCCCCc2ccccc2)ccc1O (stereo not given) [Salmeterol xinafoate] | 12.3

Row | Structure (SMILES) | excitability to 1-s acoustic pulses
21 | C[C@H](Cc1cc2c(c(C(N)=O)c1)N(CCCO)CC2)NCCOc1ccccc1OCC(F)(F)F [Silodosin] | 21.7
22 | COc1c(C)c2c(c(O)c1C/C=C(\C)CCC(=O)O)C(=O)OC2 [Mycophenolic acid] | 0.774
23 | C[C@H]1C[C@@H]2[C@H]([C@@H](O)C[C@@]3(C)[C@H]2CC[C@]3(O)C(=O)CO)[C@@]2(C)C=CC(=O)C=C12 [Methylprednisolone] | 0.503
24 | COc1cc([C@@H]2c3cc4c(cc3[C@@H](O[C@@H]3O[C@@H]5CO[C@@H](C)O[C@H]5[C@H](O)[C@H]3O)[C@H]3COC(=O)[C@H]23)OCO4)cc(OC)c1O [Etoposide] | 9.69
25 | O=C(O)CCCc1ccccc1 [Sodium 4-Phenylbutyrate] | 2.04
26 | CC(C)(C#N)c1cc(Cn2cncn2)cc(C(C)(C)C#N)c1 [Anastrozole] | 3.65
27 | CCOC(=O)[C@H](CCc1ccccc1)N[C@@H](C)C(=O)N1[C@H](C(=O)O)C[C@@H]2CCC[C@@H]21 [Ramipril] | 4.17
28 | O=c1[nH]c(=O)n([C@H]2C[C@H](O)[C@@H](CO)O2)cc1C(F)(F)F [Trifluorothymidine] | 2.88
29 | CC(=O)NC[C@H]1CN(c2ccc(N3CCOCC3)c(F)c2)C(=O)O1 [Linezolid] | 7.52
30 | Cc1ccsc1C(=CCCN1CCC[C@@H](C(=O)O)C1)c1sccc1C [Tiagabine hydrochloride] | -9.16
31 | CN1CCC[C@@H]1Cc1c[nH]c2ccc(CCS(=O)(=O)c3ccccc3)cc12 [Eletriptan hydrobromide] | 3.9
32 | Cc1c(-c2ccc(O)cc2)n(Cc2ccc(OCCN3CCCCCC3)cc2)c2ccc(O)cc12 [Bazedoxifene acetate] | 16
33 | CCCCNc1cc(C(=O)O)cc(S(N)(=O)=O)c1Oc1ccccc1 [Bumetanide] | 3.02
34 | CC[C@H](C)C(=O)O[C@H]1C[C@@H](C)C=C2C=C[C@H](C)[C@H](CC[C@@H]3C[C@@H](O)CC(=O)O3)[C@H]21 [Lovastatin] | 12.6
35 | CN1CCN2c3ncccc3Cc3ccccc3C2C1 (stereo not given) [Mirtazapine] | 0.878
36 | CC(=O)S[C@@H]1CC2=CC(=O)CC[C@]2(C)[C@H]2CC[C@@]3(C)[C@@H](CC[C@@]34CCC(=O)O4)[C@H]12 [Spironolactone] | 1.36
37 | Nc1nc(Cl)nc2c1ncn2[C@@H]1O[C@H](CO)[C@@H](O)[C@@H]1F [Clofarabine] | 2.22
38 | N#C[C@@H]1C[C@@H]2C[C@@H]2N1C(=O)[C@@H](N)C12CC3CC(CC(O)(C3)C1)C2 [Saxagliptin hydrochloride] | 2.82
39 | O=C(NCC1CCCCN1)c1cc(OCC(F)(F)F)ccc1OCC(F)(F)F (stereo not given) [Flecainide acetate] | 5.58
40 | N#Cc1ccc(C(c2ccc(C#N)cc2)n2cncn2)cc1 [Letrozole] | -0.518
